Compounds with a hit are over-represented: about 10% of the library has one in this group of screens.
Pf growth 48h: Primary qHTS for delayed death inhibitors of the malarial parasite plastid, 48 hour incubation; P. falciparum luciferase growth in erythrocytes, 48 h; Potency, µM (top dose mostly 28.7 µM), inactives show at the top dose activity change, negative = inhibition, most hits filed as inhibitors; 310,000 tested, 5.9% active; AID 504832, 2011; active = well fitted inhibition curve with a large enough effect; inconclusive = small, poorly fitted or top-dose-only effect, or another doubt; inactive = no such curve, though single readings can be large or run the other way; also: % is scaled to controls: 0 for no effect and ±100 for the full control effect
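Parasite viability was followed by luminescence of a genomically integrated firefly luciferase. Cultures held 0.1% parasitemia at 2% hematocrit (final), incubated under 5% CO2 at 37 C.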
Pf growth 96h: Primary qHTS for delayed death inhibitors of the malarial parasite plastid, 96 hour incubation. Potency, µM (highest dose often 28.7 µM), for the others: top-dose activity change, negative = inhibition, hits mostly inhibitors. P. falciparum luciferase reporter growth, 96 h. AID 504834, 2011. 320,000 tested, 6.9% active; active = well fitted inhibition curve with a large enough effect; inconclusive = small, poorly fitted or top-dose-only effect, or another doubt; inactive = no such curve, though single readings can be large or run the other way; also: % is scaled to controls: 0 for no effect and ±100 for the full control effect
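Infected RBCs, 2% Hct / 0.05% parasitemia final; luciferase-reporter P. falciparum; cpd 96 h, 37 C, 5% CO2; luciferase detection reagent; luminescence.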
SARS PLP yeast: qHTS of Yeast-based Assay for SARS-CoV PLP; S. cerevisiae expressing SARS-CoV PLpro, growth rescue; Potency, µM (highest dose often 32.9 µM), for inactives: at the top dose activity, positive = growth rescue, hits mostly activators; 330,000 tested, 0.19% active; AID 485353, 2010; also: 0% is about no effect; nearly all actives have a fitted effect of over 55% in size
NS1 inh: qHTS Assay for Inhibitors of Influenza NS1 Protein Function; 270,000 tested, 0.4% active; Potency, µM (doses to about 46.1 µM), for the others: at the highest dose activity, positive = more growth; also: actives are rising curves; nearly all actives have a fitted effect of over 50% in size
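Read-out: OD600 growth recovery of NS1-expressing budding yeast. Cells grown overnight at 30C in -URA glucose medium, washed, resuspended and diluted 1:100 in 2% galactose assay medium, pH 6.0. Same strain lacking NS1 served as positive control.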
* hit, by the source's call; u = inconclusive; x = no result given. Unless noted, calls follow the shape of the full dose curve. Potency is read from the fitted curve at half-maximal effect.

SMILES	Pf growth 48h	Pf growth 96h	SARS PLP yeast	NS1 inh
Cc1ccc(C(=O)N2CCC3(CC2)NCCc2[nH]cnc23)cc1C	18%	23%	-1%	-7%
CC[n+]1c(/C=C/c2cc([N+](=O)[O-])ccc2O)ccc2ccccc21	u	95%	-5%	4%
CCCc1cc(C(=O)N2CCN(c3ccc(C(F)(F)F)cn3)CC2)sc1C	1%	20%	-7%	-14%
CCC(O)c1nc2ccccc2n1CCc1ccccc1 (stereo not drawn)	u	7%	0%	-4%
CCOC(=O)N1CCC2(CC1)NCCc1c2[nH]c2ccccc12	u	14%	0%	-2%
Cc1ccc(C(=O)Nc2nc(-c3ccccn3)cs2)cc1S(=O)(=O)N1CCOCC1	1.7µM*	0.47µM*	-6%	x
O=C1Nc2ccc(Br)cc2C1(O)Cc1ccncc1 (stereo not drawn)	8%	42%	3%	4%
CC1CCCCN1Cc1nc2ccccc2c(=O)[nH]1 (stereo not drawn)	-14%	0.019µM*	-1%	1%
COc1ccc(-n2nc(C(=O)NCCCN3CCOCC3)c3ccccc3c2=O)c(OC)c1	-5%	-7%	-14%	-6%
O=C(Nc1cc(Sc2ccccn2)cc([N+](=O)[O-])c1)c1ccc([N+](=O)[O-])cc1	13µM*	3.3µM*	1%	4%
O=c1cc(CO)oc(C(Nc2ccccn2)c2ccsc2)c1O (stereo not drawn)	0%	146%	-1%	u
CSC1=N/C(=C\c2ccccc2Cl)C(=O)N1N(C)C	-20%	5%	1%	-2%
CC(C)NC(=S)N1CCCN(c2ncccc2[N+](=O)[O-])CC1	u	9.3µM*	0%	-1%
C[C@@H]1C=C(C(=O)N2CCN(Cc3ccc4c(c3)OCO4)CC2)O[C@H](OCCCCO)C1	4%	29%	0%	2%
COc1ccc(CCn2c(=N)c(C(=O)NCc3ccco3)cc3c(=O)n4ccccc4nc32)cc1	2.9µM*	u	-6%	18%
CCOC(=O)c1cc2c(ccn2C)n1CC(=O)N(CC)CC	16%	20%	0%	2%
O=C(NCc1ccco1)C1CCN(C(=O)c2cc3sccc3n2Cc2ccc(F)cc2)CC1	1.9µM*	6%	-2%	u
CCN(C(=O)c1cnc(NC(C)C)cc1C(F)(F)F)c1ccc(Cl)cc1Cl	2.9µM*	12µM*	-3%	-5%
CN(C)C1=NC[C@H](Cc2ccccc2)N1CCc1cccc(F)c1	u	u	3%	x
O=C(CN1C(=O)NC2(CCCCC2)C1=O)Nc1cc(C(F)(F)F)ccc1N1CCCC1	2%	-16%	-3%	x
CCOC(=O)C1=C(C)N=c2s/c(=C/c3cccc(OCC(=O)O)c3)c(=O)n2C1c1ccc(F)cc1 (stereo not drawn)	u	0%	1%	12%
COc1ccc(NC(=O)Cn2c(=O)n(-c3ccc(OC)cc3OC)c(=O)c3c(C)c(C)sc32)cc1	u	12µM*	-5%	8%
CCOc1cc(/C=C2\C(=O)N(CCc3ccc(OC)c(OC)c3)C(C)=C2C(=O)OC)ccc1O	12µM*	u	3%	22%
O=C(NC1CCCCC1)C(c1cccs1)N(Cc1cccs1)C(=O)c1ccco1 (stereo not drawn)	15µM*	x	1%	-3%
CNC(=O)c1ccc(-n2nc(C)cc2-c2ccccc2)cc1	1.7µM*	u	2%	18%
SMILES	Pf growth 48h	Pf growth 96h	SARS PLP yeast	NS1 inh
COc1ccc(-c2c(-c3cc(OC)cc(OC)c3)n(C)c3ccc(-c4ccc(S(N)(=O)=O)cc4)cc23)cc1	13µM*	u	-1%	x
O=[N+]([O-])c1ccccc1/C=N/Nc1nnc(-c2ccccc2)c(-c2ccccc2)n1	34%	45%	11%	17%
COc1ccc(Cl)cc1NC(=O)C1CC(c2ccccc2O)=NO1 (stereo not drawn)	0%	-11%	-1%	18%
CCC(c1nnnn1Cc1cccs1)N1CCN(c2nc3ccccc3s2)CC1 (stereo not drawn)	9.3µM*	u	-7%	4%
CCN(CC)S(=O)(=O)c1ccc2c(c1)nc(SCC(=O)NC1CC1)n2-c1ccccc1OC	5.9µM*	u	2%	-10%
O=C(NCCN1CCCCC1)Nc1ccc(F)cc1F	-6%	-10%	1%	0%
c1ccc(Cn2nnnc2C(c2ccncc2)N2CCOCC2)cc1 (stereo not drawn)	15%	0.74µM*	6%	-3%
CC1Cc2cc(S(=O)(=O)N3CCCC(C(=O)N4CCCCC4)C3)ccc2N1C(=O)C1CC1 (stereo not drawn)	13µM*	13µM*	-3%	-24%
Cc1ccc(C)c(NC(=O)CN(C)C(=O)C2COc3ccccc3O2)c1 (stereo not drawn)	u	-3%	-4%	x
CCOC(=O)C1=C(C)NC2=C(C(=O)C(C(=O)OCC)C(c3ccccc3OC)C2)C1c1ccccn1 (stereo not drawn)	4.1µM*	3.7µM*	4%	-16%
CCOc1ccc2[nH]c3c(NCCOC)ncnc3c2c1	5%	u	1%	5%
Cc1cccc(NC(=O)c2nc[nH]c2C(=O)NCC(=O)OC(C)(C)C)c1	40%	-2%	-1%	10%
COc1ccc(-c2cc(-c3ccccc3)nc(SCC(=O)Nc3ncc(C)s3)c2C#N)cc1	8.3µM*	u	21%	24%
CCn1c(=O)cc(OCC(=O)Nc2ccc(C)cn2)c2ccccc21	0%	x	-5%	-7%
O=c1ccc(-c2ccc(S(=O)(=O)NCC3CCN(Cc4cccc(F)c4)CC3)s2)n[nH]1	5.2µM*	u	-1%	-1%
CC(C)c1ccc(/C=C/C(=O)NC(=S)NN2CCOCC2)cc1	10%	12µM*	18%	u
COc1ccc(NC(=S)NN2CCN(C)CC2)cc1OC	24%	2.3µM*	20%	3%
COc1ccc(Cn2ccc(=O)c(Cc3c(Cl)cccc3Cl)c2C)cc1	u	u	2%	3%
CC1CCN(c2nc3c(c(=O)n(C)c(=O)n3C)n2Cc2ccccc2)CC1	13µM*	u	-3%	-40%
CCN(CC)CCSc1nnc2c3cc(C)ccc3n(Cc3ccccc3)c2n1	u	u	-4%	-5%
CCCCCc1nc2c(c(=O)c3ccccc3n2C)c(=O)n1C1CCCCCC1	u	12µM*	-3%	0%
CCN1CCN(c2ccc(S(=O)(=O)N3CCOCC3)cc2NC(=O)/C=C/c2ccc(OC)cc2OC)CC1	10µM*	u	7%	x
O=C(CCCOc1ccccc1)Nc1cccc(S(=O)(=O)N2CCOCC2)c1	x	x	12%	x
OC(CN1CCN(C(c2ccccc2)c2ccccc2)CC1)c1ccccc1 (stereo not drawn)	9.3µM*	u	2%	-2%
COC(=O)CNC(=O)c1cn(CC(C)C)c(=O)c2cc(OC)c(OC)cc12	0%	179%	-2%	7%

Assay outcomes from PubChem.
